Compounds with a hit are over-represented: about 1.8% of the library has one in this group of screens.
Myeloid diff 2: compounds promoting myeloid differentiation; ER-HoxA9 myeloid progenitors, lysozyme-GFP differentiation, flow cytometry; calls only at 10 µM; hit rate 1% among 360,000; AID 624256;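 active = normalized GFP-positive differentiation at or above the plate's own cutoff, the solvent-only control mean plus 3 SD; inconclusive = no clear call, values can overlap the other calls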;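 also: cells exposed to compound for four days before flow analysis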
GC-B act: GC-B (human) receptor activation; HEK293-GC-B cells, CNP EC30, cGMP TR-FRET; 0% at EC30 CNP, 100% saturating CNP; activation, % at 10 µM; hit rate 0.11% among 370,000; P20594;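 active = activation at 10 µM reaching about 35% in either raw or pattern-adjusted values, limit read from the data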
Granule exo inh: blocks lytic granule exocytosis | TALL-104 LAMP-1 surface exposure, flow cytometry; cells stimulated with thapsigargin and PMA | inhibition, % at 10 µM | hit rate 0.66% among 360,000 | AID 651702;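 active = inhibition above about 55%, limit read from the data; inconclusive = no clear call, values can overlap the other calls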
GC-A act: GC-A (human) enzyme activation. HEK293 GC-A cells, cGMP TR-FRET, EC30 ANP; 0% at EC30 ANP, 100% saturating ANP. activation, % at 10 µM. hit rate 0.14% among 370,000. AID 1671463; in the data active = activation above about 40%
Myeloid diff CP1: compounds promoting myeloid differentiation | shares compounds with Myeloid diff 2 | ER-HoxA9 myeloid progenitors, GFP/Mac1 double-positive flow | calls only | hit rate 2% among 2,300;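 active = share of green or green-and-red cells above 9 and 9% in run 1 or 4 and 3% in run 2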
GFP autofluor: compound fluorescence in myeloid differentiation counter-screen. shares compounds with Myeloid diff 2. ER-HoxA9 myeloid progenitors, no estrogen, GFP autofluorescence flow cytometry; vehicle wells 0%, positive control 100%. hit rate 7.4% among 2,300. fluorescence response, % (concentration not given with the values);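 active = over 5% cells positive for green fluorescent reporter, or over 2% positive for both it and APC stain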;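 also: range taken on the double positive population between DMSO and positive control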
An asterisk follows results filed as active; i = inactive; u = inconclusive; x = not tested or not shown; + = active, no number.

SMILES | Myeloid diff 2 | GC-B act | Granule exo inh | GC-A act | Myeloid diff CP1 | GFP autofluor
O=C(NCCc1ccccc1)OCc1cn(Cc2cccc(C(F)(F)F)c2)nn1 | x | 4.2 | x | 2.3 | x | x
Cc1ccc(N(C)C(=O)c2cc(S(=O)(=O)N3CCc4ccccc43)cn2C)cc1 | i | -11.0 | 2.5 | -20.8 | x | x
COc1ccc(-c2csc(NC3CCCCC3)n2)c(OC)c1 | + | 5.0 | -2.3 | -0.1 | i | 0.0
O=C1NC(c2cccc3ccccc23)Nc2ccccc21 (stereo not given) | u | 1.9 | -2.5 | -2.7 | x | x
COc1ccc(-n2nnnc2C(c2ccnc3ccccc23)N2CCN(C/C=C/c3ccccc3)CC2)cc1 (stereo not given) | + | -9.6 | 2.7 | -9.1 | i | 0.9
CCCCCCOC(=O)C(C#N)c1nc2ccccc2nc1N1CCN(CC)CC1 (stereo not given) | + | -6.0 | 3.3 | -3.6 | i | 0.0
CCOC(=O)C1(CC2CC2)CCN(C(=O)c2cccnc2C)CC1 | i | 5.7 | -6.8 | -0.9 | i | 0.3
COc1ccc(NC(=O)CN2CCC(n3c(C)nc4cc(F)ccc43)CC2)c(OC)c1 | i | 1.5 | 0.7 | 2.6 | x | x
O=C(CNC(=S)NC(=O)c1ccc(Cl)cc1)c1ccccc1 | i | 6.8 | -5.5 | 0.9 | x | x
CCn1c(=O)n(CC(=O)N2CCN(C(C)=O)CC2)c(=O)c2ccccc21 | x | -5.8 | x | 5.6 | x | x
COc1ccc(OC)c(Nc2cc(C)c3ccccc3n2)c1 | i | -3.9 | -13.4 | -6.1 | x | x
CCC(CC)NC(=O)O[C@H]1CC[C@@]23CCCN2C(=O)CCC[C@H]3C1 | x | -1.8 | x | -3.9 | x | x
CC(=O)Nc1cccc(-c2ccnc3c2CC(C)(C(=O)NCc2ccc(N(C)C)cc2)O3)c1 (stereo not given) | + | 10.5 | 17.5 | 0.3 | i | 0.0
Cc1ccc(-n2c(SCC(=O)Nc3cccc4ccccc34)nnc2-c2ccccc2)cc1 | x | -11.9 | x | -9.5 | x | x
COc1ccccc1NC(=O)c1cc(-c2ccc(C)o2)nc2ccccc12 | i | -1.3 | 11.6 | 4.5 | x | x
Cc1cc(C)cc(NC(=S)N2CCC(NC(=O)C3CCCCC3)CC2)c1 | i | 2.3 | 19.9 | -3.2 | x | x
Cc1ccc(Cn2ncc3c(NN)ncnc32)cc1 | i | 0.6 | -24.3 | 2.7 | x | x
O=C(NC(=O)c1c(F)cccc1F)Nc1cccc(Oc2ncc(Cl)cn2)c1 | i | 0.6 | -5.1 | -3.4 | x | x
O=C(O)c1ccc(Nc2ccc([N+](=O)[O-])c3nonc23)cc1 | i | -4.6 | -3.1 | -5.6 | x | x
CC(SC(=S)N(C)Cc1cccs1)C(=O)O (stereo not given) | i | 7.5 | 1.4 | 4.3 | x | x
CCOC(=O)c1cccc(NC(=O)CN(C)S(=O)(=O)c2ccc(Cl)s2)c1 | x | -3.6 | x | 2.2 | x | x
O=C(NCCO)c1cccc(S(=O)(=O)N2CCCCC2)c1 | i | -1.4 | 5.3 | 2.2 | i | 0.3
Cc1ccc(N(C)S(=O)(=O)c2cccc(C(=O)Nc3ccc(N4CCOCC4)cc3)c2)cc1 | + | -1.8 | 2.7 | 0.2 | i | 0.3
C=C1C(=O)[C@]23C[C@H]1CCC2[C@]1(C)CCC[C@@](C)(C(=O)O)C1C[C@@H]3O (stereo not given in full) | u | 2.4 | 13.0 | 13.0 | x | x
COc1ccc2nc3ccccc3nc2c1NC(=O)c1ccc(Br)cc1 | + | -0.3 | -5.4 | -0.1 | i | 5.4*
CC(=O)c1ccc(NC(=O)c2ccc(C)c(S(=O)(=O)N3CCOCC3)c2)cc1 | i | 2.6 | 24.5 | 6.7 | x | x
O=[N+]([O-])c1ccc(/C=C/c2nc3ccc([N+](=O)[O-])cc3[nH]2)cc1 | + | 3.4 | 4.0 | -2.8 | i | 0.0
O=C(Nc1ccc2c(c1)OCO2)C1CCN(S(=O)(=O)c2ccc3c(c2)OCCO3)CC1 | i | -4.0 | 6.3 | -1.1 | i | 0.3
CC1=C(C(=O)OCc2ccccc2)C(c2ccc(Br)cc2)NC(=O)N1CCCCCC(=O)O (stereo not given) | i | -2.4 | 21.6 | -3.8 | x | x
COc1ccccc1-c1cnc(C(O)c2c(C)cc(C)cc2C)[nH]1 (stereo not given) | i | -4.2 | -3.0 | -0.4 | x | x

Screens (PubChem)
